Measured values as given in PubChem BioAssay AID720519 (National Center for Advancing Translational Sciences (NCATS), 2013).
Results filed as inconclusive are left out. Calls of active or inactive are those of the source. Calls follow the shape of the dose curve; as a rule, active = well fitted activation curve with a large enough effect; inconclusive = small, poorly fitted or top-dose-only effect; inactive = flat fitted curve, though single readings scatter.

assay: qHTS for Inhibitors of Cell Surface uPA Generation: Confirmatory Assay for Cherry-picked Compounds; settings: cell surface uPA activity generation, qHTS confirmation; series mostly up to 115 µM; inhibition: at the top concentration; as to inhibition: 0% is about no effect
Method in brief: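 RAW 264.7 cells at 4000/well, incubated overnight, then treated with compounds. After 24 h at 37 C, viability was read by ATPlite luminescence. An increase in signal indicates blocked uPA-dependent LF entry.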
Potency is read from the fitted curve at half-maximal effect.

| SMILES | inhibition | Potency |
| --- | --- | --- |
| CC(C)(C)NC(=O)C(c1cccs1)N(C(=O)c1csnn1)c1ccccc1F (centres undefined) | -1.14% (inactive) |  |
| Cc1cccn2c(CNCC(C)Oc3cccnc3)c(C(=O)N3CCOCC3)nc12 (centres undefined) | -1.92% (inactive) |  |
| COc1ccc(NC(=O)CCNS(=O)(=O)c2ccccc2F)cc1S(=O)(=O)N1CCOCC1 | -1.83% (inactive) |  |
| CCCOc1ccc(S(=O)(=O)NNC(=O)c2cc3ccccc3o2)cc1 | -3.45% (inactive) |  |
| CN(C)S(=O)(=O)c1cccc(C(=O)OCC(=O)NCc2ccc3c(c2)OCO3)c1 | -1.01% (inactive) |  |
| CCOc1ccccc1CN1CCCC(CNS(=O)(=O)c2ccc(OC)cc2)C1 (centres undefined) | -2.48% (inactive) |  |
| Cc1ccc(NC(=O)CSc2nncn2N)cc1C | 2.68% (inactive) |  |
| O=C(NCC1CCCO1)c1c(O)c2cccc3c2n(c1=O)CCC3 (centres undefined) | -3.48% (inactive) |  |
| O=C(COC(=O)Cn1cnc2ccccc21)NCc1ccc(F)cc1 | 0.451% (inactive) |  |
| Cc1nc(SCc2nc3ccccc3[nH]2)c2oc3cc([N+](=O)[O-])ccc3c2n1 | -3.44% (inactive) |  |
| Cc1ccc([C@H]2C(C(=O)O)=CC[C@@H](c3cccc(C)c3)N2S(=O)(=O)c2ccc(C)cc2)cc1 | -2.73% (inactive) |  |
| Cc1ccc(S(=O)(=O)NCC(=O)N/N=C/c2ccc(Cl)cc2)cc1 | -1.38% (inactive) |  |
| CCOC(=O)N1CCN(C(=O)c2ccc3c(c2)sc2nc(-c4ccc(OC)cc4)cn23)CC1 | -1.97% (inactive) |  |
| COc1ccccc1CCNC(=O)C(=O)NCC1OCCN1S(=O)(=O)c1ccc(OC)c(OC)c1 (centres undefined) | -1.7% (inactive) |  |
| COc1ccc(CNC(=O)C2(CC3CC(c4ccccc4)=NO3)CCNCC2)cc1 (centres undefined) | -2.48% (inactive) |  |
| COc1ccc(N2CC(C(=O)Nc3nnc(SCCC4OCCO4)s3)CC2=O)cc1 (centres undefined) | -2.33% (inactive) |  |
| CC(=O)Oc1ccc(OC(C)=O)c(SCCCCCCl)c1 | -3.76% (inactive) |  |
| CS(=O)(=O)c1ccc(Cl)c(NC(=O)COC(=O)CNC(=O)c2cccs2)c1 | -0.838% (inactive) |  |
| CCCS(=O)(=O)c1ccc(COC(=O)Cc2ccc([N+](=O)[O-])cc2)cc1 | -2.02% (inactive) |  |
| O=C(COc1cccc2ccccc12)NNC(=O)c1cnccn1 | -2.03% (inactive) |  |

| SMILES | inhibition | Potency |
| --- | --- | --- |
| Cc1ccc(C(=O)COc2cc(O)c3c(=O)cc(-c4ccccc4)oc3c2)cc1 | -1.83% (inactive) |  |
| O=[N+]([O-])c1ccc(C[n+]2cccc(O)c2)cc1 | -3.62% (inactive) |  |
| CCOc1ccc(OCC)c(NC(=O)c2ccc(CNc3c(N4CCCC4)c(=O)c3=O)cc2)c1 | -4.06% (inactive) |  |
| O=S(=O)(c1ccc2nc(N3CCN(c4ccccc4)CC3)ccc2c1)N1CCCCC1 | 1.42% (inactive) |  |
| COc1cc2c(OC(C)=O)c3c(c(-c4ccc5c(c4)OCO5)c2cc1OC)C(=O)OC3 |  | 2.33 µM (active) |
| COc1ccc([C@H]2CC(=O)C=C(c3ccc(CNC(=O)OC(C)(C)C)cc3)C2)cc1 | -2.37% (inactive) |  |
| CCc1c(C)sc(NC(=S)N2CC(C)OC(C)C2)c1C(=O)OC (centres undefined) | -1.09% (inactive) |  |
| O=C(O)C(Nc1nc(C(F)(F)F)nc2ccccc12)c1ccccc1 (centres undefined) | 0.904% (inactive) |  |
| COc1ccccc1NC(=O)Cn1nnc(-c2ccccc2NC(=O)c2cc3ccccc3oc2=O)n1 | -2.06% (inactive) |  |
| O=S(=O)(/N=C(/c1ccccc1)N1CCOCC1)c1ccc(F)cc1F | -0.111% (inactive) |  |
| O=C(NCCCn1cccn1)C1CCC(=O)N(Cc2ccccc2F)C1 (centres undefined) | -0.984% (inactive) |  |
| O=S(=O)(NCC(c1cccnc1)N1CCOCC1)c1ccccc1 (centres undefined) | -1.68% (inactive) |  |
| C/C=C(/C(=C/C)c1ccc(O)cc1)c1ccc(O)cc1 | -3.36% (inactive) |  |
| Cc1ccc(Cl)cc1NC(=O)c1ccccc1OCC(=O)N1CCOCC1 | 1.32% (inactive) |  |
| COc1ccc2cc(CCNC(=O)c3ccc4c(c3)OCO4)c(=O)[nH]c2c1 | -1.6% (inactive) |  |
| COc1ccc(NC(=O)c2cccnc2N2CCOCC2)cc1 | 0.0181% (inactive) |  |
| COc1ccc(NS(=O)(=O)c2cc(NS(=O)(=O)c3cc(C(=O)O)ccc3OC)ccc2C)cc1 | -0.471% (inactive) |  |
| Cc1c(C(=O)N(Cc2ccccc2Cl)C2CCS(=O)(=O)C2)oc2ccccc12 (centres undefined) | -3.3% (inactive) |  |
| COCCN(C(=O)CSc1nnc(-c2ccncc2)n1C)c1c(N)n(CC(C)C)c(=O)[nH]c1=O | -1.56% (inactive) |  |
